Reference: paper PMC4336329 (PLoS ONE, 2015)
The campaign covered roughly 310,000 compounds. About 14,000 (4.5%) showed an effect of 50% or more. Effects have a minus sign here. The sample as a whole holds a higher share of strong results than the screen did.

What follows are compounds tested against human ether-à-go-go-related gene (hERG) potassium channel (human, UniProt Q12809) (assay: primary screen, population patch clamp on CHO cells stably expressing hERG; higher = less effect of the substance).
Sequence of human ether-à-go-go-related gene (hERG) potassium channel (Q12809 whole entry, looked up): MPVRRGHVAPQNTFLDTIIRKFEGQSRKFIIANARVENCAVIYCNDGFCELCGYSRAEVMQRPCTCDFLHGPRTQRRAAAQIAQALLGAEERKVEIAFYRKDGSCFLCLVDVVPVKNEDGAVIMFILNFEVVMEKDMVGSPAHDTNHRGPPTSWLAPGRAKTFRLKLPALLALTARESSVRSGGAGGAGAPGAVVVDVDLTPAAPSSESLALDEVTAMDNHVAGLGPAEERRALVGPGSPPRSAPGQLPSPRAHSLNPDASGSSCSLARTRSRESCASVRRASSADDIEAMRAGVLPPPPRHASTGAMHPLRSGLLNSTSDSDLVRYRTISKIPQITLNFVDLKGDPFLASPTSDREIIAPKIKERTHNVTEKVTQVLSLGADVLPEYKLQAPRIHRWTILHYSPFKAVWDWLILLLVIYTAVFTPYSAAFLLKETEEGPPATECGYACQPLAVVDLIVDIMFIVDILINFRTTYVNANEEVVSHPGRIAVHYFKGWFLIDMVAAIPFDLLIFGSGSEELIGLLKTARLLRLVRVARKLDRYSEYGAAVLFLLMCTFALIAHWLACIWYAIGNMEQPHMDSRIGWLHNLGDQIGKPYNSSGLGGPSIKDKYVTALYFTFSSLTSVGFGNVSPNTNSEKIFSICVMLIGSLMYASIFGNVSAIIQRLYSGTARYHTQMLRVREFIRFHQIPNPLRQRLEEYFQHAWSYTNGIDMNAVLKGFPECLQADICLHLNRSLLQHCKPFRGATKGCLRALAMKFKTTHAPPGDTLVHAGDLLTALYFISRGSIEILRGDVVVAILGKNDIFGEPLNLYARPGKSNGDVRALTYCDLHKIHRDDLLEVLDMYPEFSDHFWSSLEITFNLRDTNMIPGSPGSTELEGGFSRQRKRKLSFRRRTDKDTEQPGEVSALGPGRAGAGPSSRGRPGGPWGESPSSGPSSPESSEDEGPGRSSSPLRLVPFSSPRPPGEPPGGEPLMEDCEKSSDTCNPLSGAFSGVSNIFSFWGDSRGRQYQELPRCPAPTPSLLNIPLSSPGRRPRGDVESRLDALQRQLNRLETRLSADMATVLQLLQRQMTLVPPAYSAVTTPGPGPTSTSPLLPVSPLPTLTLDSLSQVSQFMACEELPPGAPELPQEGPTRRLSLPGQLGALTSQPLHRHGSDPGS
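Further: peak tail current of the secondary pulse compared with the same well before compound.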

First: Cc1ccc2cccnc2c1N
Second: CCSc1ccccc1C(=O)Nc1cccnc1
The “hERG current change (%, negative = inhibition) at 10uM” value of the first is higher: 4.5% for the first, -5.83% for the second.

First: NC(=O)c1ccccc1NC(=O)C1CCCO1 (stereo not drawn)
Second: O=C1CN(C(=S)NC(=O)c2ccccc2[N+](=O)[O-])CCN1
The “hERG current change (%, negative = inhibition) at 10uM” value of the first is lower: 8.51% for the first, 16.9% for the second.

Compared with `COc1ccccc1CN(C)C(=O)c1ccc(COc2ccccc2)cc1`, `Cc1cc(-c2ccccc2)nc(SCc2ccc(C(=O)O)cc2)n1` is higher in “hERG current change (%, negative = inhibition) at 10uM” value: 6.77% for the first, 23.8% for the second.

First: CCOc1cnc(-c2c(-c3ccccc3Cl)noc2C)o1
Second: O=C(CSc1nc2ccc(Cl)cc2[nH]1)c1c[nH]c2ccccc12
The “hERG current change (%, negative = inhibition) at 10uM” value of the first is lower: -3.56% for the first, 26.8% for the second.

First: Cc1cccc2c(=O)c(C(=O)NCCc3ccccc3)c[nH]c12
Second: Cc1cccc(NC(=O)c2cc(-c3ccco3)nc3ccccc23)n1
The “hERG current change (%, negative = inhibition) at 10uM” value of the first is higher: 21.9% for the first, 4.05% for the second.

First: CC(=O)Nc1ccc(SCC(=O)c2ccc(Br)s2)cc1
Second: COc1ccc(C(=O)C2CCN(C(=O)Nc3ccc(C)cc3)CC2)cc1
The “hERG current change (%, negative = inhibition) at 10uM” value of the first is higher: 19.5% for the first, -9.82% for the second.

Compared with `Cc1cnc(NC(=O)c2ccco2)s1`, `COc1ccc(C(=O)C2CCN(C(=O)c3ccco3)CC2)cc1` is lower in “hERG current change (%, negative = inhibition) at 10uM” value: 13.9% for the first, -13.4% for the second.

Compared with `O=C(Nc1ccccc1C(=O)Nc1ccccc1)c1cccs1`, `CCc1ccc(N(CC(=O)Nc2ccc(NC(C)=O)cc2)S(=O)(=O)c2ccccc2)cc1` is higher in “hERG current change (%, negative = inhibition) at 10uM” value: -0.413% for the first, 10.5% for the second.

Compared with `COC(=O)C1=CN(Cc2ccccc2)C=C(C(=O)OC)C1c1cc(F)ccc1F`, `COc1ccc(Nc2ncnc3c2cnn3Cc2ccccc2)cc1` is lower in “hERG current change (%, negative = inhibition) at 10uM” value: -12.6% for the first, -18.1% for the second.

Compared with `c1ccc(-c2csc3ncnc(N4CCc5ccccc5C4)c23)cc1`, `O=C(c1cnn2c(C(F)(F)F)cc(-c3ccc(F)cc3)nc12)N1CCc2ccccc2C1` is lower in “hERG current change (%, negative = inhibition) at 10uM” value: -1.81% for the first, -3.83% for the second.

Going from `O=C(c1ccc(-n2cncn2)c([N+](=O)[O-])c1)N1CCN(S(=O)(=O)c2ccc(F)c(F)c2)CC1` to `O=C(c1ccc(-n2cncn2)c([N+](=O)[O-])c1)N1CCN(c2cccc(Cl)c2)CC1`, the “hERG current change (%, negative = inhibition) at 10uM” value rises from -72.7% to -68.5%.

Going from `O=C(Nc1ccc(F)c(F)c1)c1ccc(-n2cncn2)c([N+](=O)[O-])c1` to `O=C(Nc1cccc(Cl)c1)c1ccc(-n2cncn2)c([N+](=O)[O-])c1`, the “hERG current change (%, negative = inhibition) at 10uM” value rises from -35.7% to -35%.

First: O=C(NNC(=O)c1ccc(-n2cncn2)c([N+](=O)[O-])c1)c1ccc(Cl)cc1
Second: O=C(NNC(=O)c1ccc(-n2cncn2)c([N+](=O)[O-])c1)c1cccc(Cl)c1
The “hERG current change (%, negative = inhibition) at 10uM” value of the first is higher: -9.94% for the first, -26.3% for the second.

Compared with `O=C(CCCN1C(=O)C2CC=CCC2C1=O)Nc1ccccc1F` (stereo not drawn), `O=C1c2ccccc2C(=O)N1CCc1csc(-c2cccc(F)c2)n1` is lower in “hERG current change (%, negative = inhibition) at 10uM” value: 1.61% for the first, -22.5% for the second.

Compared with `CC(=O)C1C2c3ccccc3OC1(C)N=c1s/c(=C/c3cn(C)nc3C)c(=O)n12` (stereo not drawn), `CCOc1ccc(NC(=O)C(CC)n2nc(C)c3c(C)n(-c4ccccc4)nc3c2=O)cc1` (stereo not drawn) is lower in “hERG current change (%, negative = inhibition) at 10uM” value: -0.454% for the first, -30.1% for the second.

First: Cc1cccc(N2CCN(C(=O)c3ccc(-n4cncn4)c([N+](=O)[O-])c3)CC2)c1C
Second: Cc1cccc(N2CCN(c3ccc(C(N)=O)cc3[N+](=O)[O-])CC2)c1C
The “hERG current change (%, negative = inhibition) at 10uM” value of the first is lower: -58.9% for the first, 21.7% for the second.

Compared with `O=C(O)c1ccc(-n2cncn2)c([N+](=O)[O-])c1`, `COc1ccc([N+](=O)[O-])cc1NC(=O)COC(=O)/C=C/c1ccco1` is lower in “hERG current change (%, negative = inhibition) at 10uM” value: 11.6% for the first, 1.54% for the second.

Compared with `COc1ccc(C2=NS(=O)(=O)N(C)C(C(=O)Nc3ccc(OC)c(OC)c3)=C2)cc1`, `COc1ccc(NC(=O)/C(N=Nc2cc(S(=O)(=O)Nc3ccc(OC)cc3)ccc2OC)=C(\C)O)cc1` is higher in “hERG current change (%, negative = inhibition) at 10uM” value: -11.9% for the first, 24.2% for the second.

First: O=C(c1ccccc1)N1CCN(c2ccc(Cl)cc2)CC1
Second: O=C(c1ccc(Cl)cc1)N1CCN(c2ccc(F)cc2)CC1
The “hERG current change (%, negative = inhibition) at 10uM” value of the first is higher: -25.1% for the first, -34% for the second.

Compared with `COc1cc(OC)cc(C(=O)N2CCC(C(=O)c3ccc(F)cc3)CC2)c1`, `COc1ccc(C(=O)N2CCC(C(=O)c3ccc(F)cc3)CC2)cc1` is lower in “hERG current change (%, negative = inhibition) at 10uM” value: -30.8% for the first, -70.2% for the second.

Going from `COc1ccc(C(CC(=O)N2CCCC2)C(C)C)cc1` (stereo not drawn) to `COc1ccc(C(CC(=O)N2CCCCC2)C(C)C)cc1` (stereo not drawn), the “hERG current change (%, negative = inhibition) at 10uM” value rises from -2.25% to 15.8%.

Going from `COc1cc(OC)cc(OC(=O)C2CCN(C(=O)c3ccc(Cl)cc3)CC2)c1` to `COc1ccc(C(=O)C2CCN(C(=O)c3ccc(OC)cc3)CC2)cc1`, the “hERG current change (%, negative = inhibition) at 10uM” value falls from -33.9% to -77.1%.

Going from `COc1ccc(C(=O)N2CCC(C(=O)c3c(C)cc(C)cc3C)CC2)cc1` to `Cc1ccc(C(=O)N2CCC(C(=O)c3c(C)cc(C)cc3C)CC2)cc1`, the “hERG current change (%, negative = inhibition) at 10uM” value rises from -55.3% to -38.5%.

Compared with `COc1ccc(C(=O)C2CCN(C(=O)c3ccc(F)cc3)CC2)cc1`, `COc1ccc(C(=O)C2CCN(C(=O)c3ccc(C)cc3)CC2)cc1` is lower in “hERG current change (%, negative = inhibition) at 10uM” value: -28.5% for the first, -66.3% for the second.

Going from `Cc1ccc(C(=O)N2CCN(c3ccc(Cl)cc3)CC2)cc1` to `Cc1ccc(C(=O)N2CCC(C(=O)c3ccc(Cl)cc3)CC2)cc1`, the “hERG current change (%, negative = inhibition) at 10uM” value falls from -61.1% to -68.4%.

Compared with `COc1ccc(C(CC(=O)N2CCCC2)c2ccc(F)cc2)cc1` (stereo not drawn), `COc1ccc(N2CCN(C(=O)CCc3ccc(S(=O)(=O)NC(C)C)cc3)CC2)cc1` is higher in “hERG current change (%, negative = inhibition) at 10uM” value: -71.5% for the first, -7.82% for the second.

First: C#CCn1ccc(O)c(Cc2c(F)cccc2Cl)c1=O
Second: O=C(c1ccco1)N1CCN(Cc2cn[nH]c2-c2ccc(F)cc2F)CC1
The “hERG current change (%, negative = inhibition) at 10uM” value of the first is higher: 8.2% for the first, -12.8% for the second.

Going from `COc1ccc(Cl)cc1C(=O)NNC(=O)CSc1nnnn1C` to `COc1ccc(-c2csc(NC(=O)CN3C(=O)CCC3=O)n2)cc1OC`, the “hERG current change (%, negative = inhibition) at 10uM” value rises from 9.95% to 11.4%.

First: Cc1ccc(C(=O)C2CCN(C(=O)c3ccc(C)cc3)CC2)cc1
Second: O=C(c1ccc(Cl)cc1)C1CCN(C(=O)c2ccccc2)CC1
The “hERG current change (%, negative = inhibition) at 10uM” value of the first is lower: -36.8% for the first, -34.3% for the second.

Compared with `COc1ccc(NC(=S)N2CCC(C(=O)c3ccc(C)cc3)CC2)cc1`, `COc1ccc(NC(=S)N2CCC(C(=O)c3ccc(OC)cc3)CC2)cc1` is lower in “hERG current change (%, negative = inhibition) at 10uM” value: -21.9% for the first, -45.4% for the second.

Going from `CCOP(=O)(OCC)C(NC(=O)c1ccc(OC)c(OC)c1)c1ccccc1` (stereo not drawn) to `CS(=O)(=O)Nc1ccc2c(c1)ncn2CCc1ccccc1`, the “hERG current change (%, negative = inhibition) at 10uM” value falls from 9.71% to -26.4%.

Compared with `COc1ccc(/C(O)=C2\C(=O)C(=O)N(CCN(C)C)C2c2cc(OC)c(OC)c(OC)c2)c(C)c1` (stereo not drawn), `CCCCN(C(=O)c1ccc2c(c1)OCO2)c1c(N)n(CC(C)C)c(=O)[nH]c1=O` is lower in “hERG current change (%, negative = inhibition) at 10uM” value: 3.79% for the first, -6.58% for the second.

First: CC(C)N(C(=O)c1sc2cc([N+](=O)[O-])ccc2c1Cl)C(C)C
Second: COc1ccc(N2CCN(C(=O)CCc3ccc(S(=O)(=O)NCC(C)C)cc3)CC2)cc1
The “hERG current change (%, negative = inhibition) at 10uM” value of the first is higher: -13.4% for the first, -57.1% for the second.

Compared with `COCC1CCN(Cc2cn[nH]c2-c2ccc(OC)c(F)c2)C1` (stereo not drawn), `COc1ccc(-c2[nH]ncc2CN2CCC(c3ccncc3)CC2)cc1F` is lower in “hERG current change (%, negative = inhibition) at 10uM” value: -4.22% for the first, -62.7% for the second.

Compared with `O=C(c1ccco1)N1CCN(Cc2cn[nH]c2-c2cccc3ccccc23)CC1`, `O=C(c1ccco1)N1CCCN(Cc2cn[nH]c2-c2ccc(-c3ccccc3)cc2)CC1` is lower in “hERG current change (%, negative = inhibition) at 10uM” value: -29.1% for the first, -59.3% for the second.

Going from `Cc1ccccc1CN1CCN(C(=O)c2ccco2)CC1.O=C(O)C(=O)O` to `COc1ccc(-c2[nH]ncc2CN2CCN(C(=O)c3ccco3)CC2)cc1F`, the “hERG current change (%, negative = inhibition) at 10uM” value falls from 7.41% to -6.81%.

Going from `COc1ccc(-c2[nH]ncc2CN2CCC(N3CCSCC3)CC2)cc1F` to `COc1ccc(-c2[nH]ncc2CN2CCCN(C(=O)c3ccco3)CC2)cc1F`, the “hERG current change (%, negative = inhibition) at 10uM” value falls from -22.5% to -55.2%.

Compared with `Cc1cc(NC(=O)CN2CCN(S(=O)(=O)c3ccc4ccccc4c3)CC2)no1`, `CC(C)CNS(=O)(=O)c1ccc(CCC(=O)N2CCN(Cc3ccccc3)CC2)cc1` is lower in “hERG current change (%, negative = inhibition) at 10uM” value: -14.7% for the first, -35.2% for the second.

Compared with `Clc1ccc(-n2ncc3c(NCc4cccnc4)ncnc32)cc1Cl`, `O=C(CCc1ccc(S(=O)(=O)NCc2ccccc2)cc1)N1CCN(Cc2ccc3c(c2)OCO3)CC1` is lower in “hERG current change (%, negative = inhibition) at 10uM” value: 14.6% for the first, -41.2% for the second.

First: Cc1cccc(OC(C)C(=O)N(Cc2cccs2)C2CCS(=O)(=O)C2)c1C (stereo not drawn)
Second: COc1ccc(N2CCN(C(=O)CCNS(=O)(=O)c3cccs3)CC2)cc1
The “hERG current change (%, negative = inhibition) at 10uM” value of the first is higher: -14.8% for the first, -26% for the second.

Compared with `CC(C)CNS(=O)(=O)c1ccc(CCC(=O)N2CCN(c3ccccc3)CC2)cc1`, `CCNS(=O)(=O)c1ccc(CCC(=O)N2CCN(c3ccccc3)CC2)cc1` is higher in “hERG current change (%, negative = inhibition) at 10uM” value: -91.3% for the first, -16.8% for the second.

First: CCNS(=O)(=O)c1ccc(CCC(=O)N2CCN(c3ccc(OC)cc3)CC2)cc1
Second: COc1ccc(N2CCN(C(=O)CCNS(=O)(=O)c3ccc(Br)s3)CC2)cc1
The “hERG current change (%, negative = inhibition) at 10uM” value of the first is higher: -8.99% for the first, -50.6% for the second.

First: O=C(CCc1ccc(S(=O)(=O)NCCc2ccccc2)cc1)N1CCN(Cc2ccc3c(c2)OCO3)CC1
Second: CC(C)CNS(=O)(=O)c1ccc(CCC(=O)N2CCN(Cc3ccc4c(c3)OCO4)CC2)cc1
The “hERG current change (%, negative = inhibition) at 10uM” value of the first is higher: -48.5% for the first, -54.4% for the second.

With `COc1ccc(N2CCN(C(=O)CNS(=O)(=O)c3ccc(Br)s3)CC2)cc1` the “hERG current change (%, negative = inhibition) at 10uM” value was -27.6%.
